Source: PubChem BioAssay (NCATS)
Inconclusive results are not listed. Unless noted, the call rests on the fitted dose curve; in most records, active means well fitted curve in either direction with a large enough effect (not every such curve was filed as active); inconclusive means small, poorly fitted or top-dose-only effect, or another doubt; inactive means flat fitted curve, though single readings scatter.

Experiments:
[1] = AP1 Signaling Pathway (AID 357); details: ME-180 AP-1-bla reporter, EGF-induced, beta-lactamase ratio, 5 h; at 17.2 µM (top of the series) unless noted; further: on the % scale 0 is the no-effect control and ±100 the full control effect
Outline: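 AP-1-bla ME-180 cells with beta-lactamase reporter under AP-1 response element, stimulated with EC50 EGF; compounds titrated, 5 hours at 37 degrees Celsius. CCF4 read at 460/530 nm ratio; positive and negative modulators judged by AC50.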

[2] = NFAT Signaling Pathway (AID 444); details: Jurkat NFAT-bla M1, carbachol, beta-lactamase ratio, 5 h; at 17.2 µM (top of the series) unless noted;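 further: carbachol stimulus at about its EC50 of 1 µM final; on the % scale 0 is the no-effect control and ±100 the full control effect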
Outline: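 Jurkat cells carrying an NFAT-driven β-lactamase reporter and co-transfected muscarinic M1 receptor were treated with compound plus carbachol (1 uM final, an EC50 level) for 5 h at 37 °C. CCF4 loading followed for 1 h at RT; 460/530 nm ratio gave %activity.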

[3] = Stat Signaling Pathway (AID 446); details: ME-180 SIE beta-lactamase reporter, IL-6 stimulated, 5 h; at 17.2 µM (top of the series) unless noted;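 further: ME-180 cervical cancer cells given 40 pM IL-6 alongside compound; SIE-controlled beta-lactamase reporter measured as 460/530 nm FRET emission ratio; on the % scale 0 is the no-effect control and ±100 the full control effect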
Outline: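 ME-180 cells carrying a SIE-driven beta-lactamase reporter are stimulated with 40 pM IL-6 for 5 h at 37C in the presence of compound. The 460/530 nm FRET substrate ratio is read after 2.5 h at RT. Data are normalised to 300 pM IL-6 and to 125 nM JAK inhibitor controls.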

[4] = biological target: Glucocorticoid receptor (Homo sapiens) (UniProt P04150); assay: GR-GFP Redistribution (AID 450;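 active means compounds whose dose series gives a full or clear partial fitted curve of increased nuclear translocation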; further: potency means the concentration at half of the fitted maximal effect)
Glucocorticoid receptor (Homo sapiens), sequence (P04150 whole entry, looked up): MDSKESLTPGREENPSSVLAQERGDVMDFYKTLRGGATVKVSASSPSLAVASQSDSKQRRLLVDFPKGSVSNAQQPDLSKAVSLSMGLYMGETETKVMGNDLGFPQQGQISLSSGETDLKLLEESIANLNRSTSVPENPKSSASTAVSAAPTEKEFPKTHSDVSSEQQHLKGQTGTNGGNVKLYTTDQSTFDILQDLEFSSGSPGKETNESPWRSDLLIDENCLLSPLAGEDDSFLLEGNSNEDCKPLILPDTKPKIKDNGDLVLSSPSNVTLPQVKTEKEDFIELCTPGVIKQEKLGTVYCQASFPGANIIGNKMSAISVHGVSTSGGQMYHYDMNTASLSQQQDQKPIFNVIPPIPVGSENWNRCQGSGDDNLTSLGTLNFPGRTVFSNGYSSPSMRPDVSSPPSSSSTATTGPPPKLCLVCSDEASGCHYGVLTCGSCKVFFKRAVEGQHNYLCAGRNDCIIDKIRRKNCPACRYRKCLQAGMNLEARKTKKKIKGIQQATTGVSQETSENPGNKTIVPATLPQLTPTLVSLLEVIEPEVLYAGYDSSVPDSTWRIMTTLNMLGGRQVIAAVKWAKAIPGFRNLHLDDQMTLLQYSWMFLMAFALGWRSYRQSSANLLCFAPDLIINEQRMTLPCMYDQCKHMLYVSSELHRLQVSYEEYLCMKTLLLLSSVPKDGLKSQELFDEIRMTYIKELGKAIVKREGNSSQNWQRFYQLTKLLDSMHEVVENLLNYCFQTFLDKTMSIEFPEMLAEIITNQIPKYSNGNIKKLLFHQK

Cc1noc(COc2ccccc2OCC(O)CNC(C)(C)C)n1 (stereo not given)
inactive: activity change, negative = inhibition [1] 4.01% | activity change, negative = inhibition [2] -1.96% | activity, negative = inhibition [3] 1.99% | Potency [4] > 20.6 µM

N/C(CCN1CCCCC1)=N/O
inactive: activity change, negative = inhibition [1] 8.61% | activity change, negative = inhibition [2] -6.23% | activity, negative = inhibition [3] 2.5% | Potency [4] > 20.6 µM

CC(NC(=O)Nc1nccs1)(C(F)(F)F)C(F)(F)F
inactive: activity change, negative = inhibition [1] 4.62% | activity change, negative = inhibition [2] 15.9% | activity, negative = inhibition [3] 5.57% | Potency [4] > 20.6 µM

Cc1ccc(C(=O)NCC(C)(C)O)cc1
inactive: activity change, negative = inhibition [1] 9.77% | activity change, negative = inhibition [2] -4.7% | activity, negative = inhibition [3] 12.1% | Potency [4] > 20.6 µM

CCc1cc2c(=O)c(-c3cscn3)coc2c(CN(C)C)c1O
inactive: activity change, negative = inhibition [1] 26.5% | activity change, negative = inhibition [2] -7.56% | activity, negative = inhibition [3] 10.5% | Potency [4] > 20.6 µM

CCOC(=O)CNC(=O)CCCCCC(=O)NCC(=O)OCC
inactive: activity change, negative = inhibition [1] 7.11% | activity change, negative = inhibition [2] 1.76% | activity, negative = inhibition [3] 7.81% | Potency [4] > 20.6 µM

Cc1ccc(S(=O)(=O)NCC(=O)OCN2C(=O)c3ccccc3C2=O)cc1
inactive: activity change, negative = inhibition [1] 2.06% | activity change, negative = inhibition [2] -25.1% | activity, negative = inhibition [3] 9.1% | Potency [4] > 20.6 µM

COc1ccc(OC)c(C2NC(=O)c3sc(=S)n(-c4ccccc4)c3N2)c1 (stereo not given)
inactive: activity change, negative = inhibition [1] -13.3% | activity change, negative = inhibition [2] -12.2% | activity, negative = inhibition [3] -13.8% | Potency [4] > 20.6 µM

Cc1cc(C)c(C#N)c(OCC(=O)c2ccccc2)n1
inactive: activity change, negative = inhibition [1] -15.4% | activity change, negative = inhibition [2] -4.3% | activity, negative = inhibition [3] -6.66% | Potency [4] > 20.6 µM

COC(=O)c1cc(S(=O)(=O)N2CCOCC2)c(N2CCOCC2)cc1N1CCOCC1
inactive: activity change, negative = inhibition [1] -1.61% | activity change, negative = inhibition [2] 5.16% | activity, negative = inhibition [3] 5.81% | Potency [4] > 20.6 µM

Cc1cc(-c2ccc(F)cc2)nc2cc(C(N)=O)nn12
inactive: activity change, negative = inhibition [1] -15.1% | activity change, negative = inhibition [2] -2.99% | activity, negative = inhibition [3] -7.09% | Potency [4] > 20.6 µM

COc1ccc(OC)c(C2/C(=C(\O)c3ccc4c(c3)OCCO4)C(=O)C(=O)N2CCCN(C)C)c1 (stereo not given)
inactive: activity change, negative = inhibition [1] 4.27% | activity change, negative = inhibition [2] 12.2% | activity, negative = inhibition [3] -7.15% | Potency [4] > 20.6 µM

COc1ccc(C2/C(=C(/O)c3cnn(-c4ccccc4)c3C)C(=O)C(=O)N2CCN(C)C)cc1OC (stereo not given)
inactive: activity change, negative = inhibition [1] -0.291% | activity change, negative = inhibition [2] 18.7% | activity, negative = inhibition [3] -4.43% | Potency [4] > 20.6 µM

O=C1CC(C(=O)O)c2ccccc2N1 (stereo not given)
inactive: activity change, negative = inhibition [1] 2.72% | activity change, negative = inhibition [2] -1.33% | activity, negative = inhibition [3] 6.42% | Potency [4] > 20.6 µM

CCOc1cccc(-c2nn3c(-c4ccco4)nnc3s2)c1
inactive: activity change, negative = inhibition [1] -15.5% | activity change, negative = inhibition [2] -4.59% | activity, negative = inhibition [3] -0.495% | Potency [4] > 20.6 µM

N#Cc1nc(-c2cccs2)oc1NCCc1ccccc1
inactive: activity change, negative = inhibition [1] -17.4% | activity change, negative = inhibition [2] -0.887% | activity, negative = inhibition [3] -12.8% | Potency [4] > 20.6 µM

CCOCCN(C(=O)COC)c1cccc(OC)c1
inactive: activity change, negative = inhibition [1] 20.2% | activity change, negative = inhibition [2] 2.78% | activity, negative = inhibition [3] 6.59% | Potency [4] > 20.6 µM

CCOc1ccc(N=C(NC#N)SCC(=O)NC2CC2)cc1
inactive: activity change, negative = inhibition [1] -3.71% | activity change, negative = inhibition [2] -22.1% | activity, negative = inhibition [3] -16.7% | Potency [4] > 20.6 µM

Cc1c(/C(O)=C2\C(=O)C(=O)N(CCN(C)C)C2c2cccs2)cnn1-c1ccccc1 (stereo not given)
inactive: activity change, negative = inhibition [1] 6.26% | activity change, negative = inhibition [2] -10.6% | activity, negative = inhibition [3] -3.53% | Potency [4] > 20.6 µM

CCC1(C)Cc2c(sc3nc4n(c(=O)c23)CCS4)CO1 (stereo not given)
inactive: activity change, negative = inhibition [1] -20.5% | activity change, negative = inhibition [2] -16.6% | activity, negative = inhibition [3] -2.05% | Potency [4] > 20.6 µM

CN1CCN(c2nc(C(N)=O)cc(-c3ccccc3)n2)CC1
inactive: activity change, negative = inhibition [1] -1.1% | activity change, negative = inhibition [2] -3.4% | activity, negative = inhibition [3] 20.9% | Potency [4] > 20.6 µM

CCn1c(SCC(=O)NC2CCCCC2C)nnc1-c1ccc(OC)cc1 (stereo not given)
inactive: activity change, negative = inhibition [1] -8.83% | activity change, negative = inhibition [2] 19.9% | activity, negative = inhibition [3] -7.61% | Potency [4] > 20.6 µM

N#CCCSc1nc(N2CCOCC2)c2c(c1C#N)CCCC2
inactive: activity change, negative = inhibition [1] -2.29% | activity change, negative = inhibition [2] 13.2% | activity, negative = inhibition [3] -12.4% | Potency [4] > 20.6 µM

CCN(CC)CCN1C(=O)C(=O)/C(=C(/O)c2c(C)[nH]c(C(=O)OC)c2C)C1c1ccco1 (stereo not given)
inactive: activity change, negative = inhibition [1] 6.74% | activity change, negative = inhibition [2] -2.14% | activity, negative = inhibition [3] -0.9% | Potency [4] > 20.6 µM

c1csc(-c2nn3c(C4CCCCC4)nnc3s2)c1
inactive: activity change, negative = inhibition [1] -6.89% | activity change, negative = inhibition [2] -19.6% | activity, negative = inhibition [3] 20.7% | Potency [4] > 20.6 µM
